Assay outcomes deposited in PubChem by several laboratories.
Wnt act: activates Wnt/beta-catenin signaling in a reporter cell assay; activator, plate reader; activation, % at 9.35 µM; actives 1.2% (n = 300,000); in the data active means activation above about 30%, passing the limit was not always enough; inconclusive means no clear call, values can overlap the other calls;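 further: 0% = neutral control wells and 100% = positive control wells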
esBAF inh: blocks esBAF chromatin remodeling in mouse ES cells | Bmi1-luciferase knock-in reporter, 24 h; 100% = twice the neutral-well signal | reporter increase, % at 12.5 µM | actives 2% (n = 350,000); in the data active means activation above about 40%; inconclusive means no clear call, values can overlap the other calls;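 further: 0% = median of the plate's neutral control wells and 100% = double that signal; a rise in the Bmi1 reporter signal indicates esBAF inhibition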
SMARCA2 act: increases SMARCA2 function in MMTV reporter cells; MG213 cells, MMTV-luciferase reporter, dexamethasone, overnight; activation, % at 9.1 µM; actives 1% (n = 370,000); AID 652017; in the data active means activation above about 7.8%;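 further: 0% = vehicle wells and 100% = reference activator wells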
HSF1 inh: HSF1 inhibition; activity change, negative = inhibition, % at 7.5 µM (by protocol); NIH3T3-HGL HSE-luciferase, MG132-induced, luminescence 8 h; stronger effect = lower value; actives 0.77% (n = 300,000);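 active means more than half of replicate wells show activity change below -50%, luminescence cut by over half; inconclusive means some wells, but at most half, below -50%; inactive means no replicate well below -50%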;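 further: luciferase reports HSF-1 transcriptional activity via heat shock element; 0% = median of DMSO wells and -100% = zero luminescence signal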
HSF1 activator: increases HSF-1 driven luciferase reporter signal. NIH3T3-HGL HSF-1 luciferase reporter, MG132, 8 h; 100% = twice DMSO control signal. activation, % at 9 µM. actives 1.7% (n = 300,000). AID 504408;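 active means mean replicate activation of at least 50% with a set share of replicates each reaching 50%; inconclusive means only one of those two conditions met; inactive means mean below 50% and too few replicates reaching it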;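 further: 0% = median of the neutral control wells and 100% = twice that signal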
MITF act: increases MITF-driven TRPM1 promoter luciferase signal; SK-MEL-5 TRPM1-promoter luciferase, 24 h; % of positive control, neutral wells = 0; activation, % at 12.5 µM; actives 0.75% (n = 300,000);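 active means mean activation of at least 80% with every replicate also reaching 80%; inconclusive means mean reaches 80% but some replicate falls short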;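 further: 0% = neutral control wells and 100% = parthenolide positive control wells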
An asterisk follows results filed as active; ? = inconclusive; · = not tested or not shown. The list is not random: actives were taken first. Their share in the collection is about 4.3%.

SMILES	Wnt act	esBAF inh	SMARCA2 act	HSF1 inh	HSF1 activator	MITF act
CCOC(=O)c1cccc(N/C=C/C(=O)c2ccc(OC)c(OC)c2)c1	·	52.6*	2.4	2.5	-23.1	25.2
CNc1nc(-c2ccc3c(c2)CCN3C(=O)c2cccc(F)c2)cs1	12.8	·	3.9	-1.4	5.0	36.2
S=C(c1ccc(-c2ccc(Cl)c(Cl)c2)o1)N1CCOCC1	·	44.9*	·	37.3	59.0*	113.5*
Cc1ccc(CSc2nc3ncccc3[nH]2)cc1	·	-4.9	5.6	46.0	76.9*	37.8
Nc1c(C(=O)c2ccc(Cl)cc2)sc2nc3c(cc12)CCC3	-3.1	·	5.4	27.0	51.5*	152.5*
Cc1ccnc(NC(=O)c2ccc(S(=O)(=O)N3CCCCCC3)cc2)c1	33.7*	·	6.6	6.1	0.6	83.5*
Cc1ccc(N2C(=O)N(CC(=O)NC(N)=O)C(=O)C2C)cc1 (stereo not given)	13.4	·	-3.0	-69.5*	-75.0	3.3
Cc1nc2ccc(N=NC3=C(O)CC(C)(C)CC3=O)cc2s1	17.6	49.2*	1.3	-1.4	-0.1	43.4
CO[C@@H]1CN(C)C(=O)c2ccc(NC(C)=O)cc2OC[C@@H](C)N(Cc2cc(F)ccc2F)C[C@H]1C	·	4.1	·	·	·	·
C[C@H](CO)N1C[C@H](C)[C@H](CN(C)S(=O)(=O)c2ccccc2)Oc2c(NC(=O)c3ccncc3)cccc2C1=O	·	1.4	·	·	·	·
CN1CCc2c(sc(NC(=O)C3COc4ccccc4O3)c2C(N)=O)C1 (stereo not given)	4.4	34.5	1.6	-5.2	0.4	24.7
FC(F)(F)c1cccc(NC(=S)NCc2ccccn2)c1	-2.4	·	4.7	21.8	56.9*	-4.8
COc1cccc(NC(=O)CC(C)=O)c1	-0.5	-0.1	-1.1	-1.9	26.3	3.0
O=C(Nc1cccc(O)c1)c1cc(-c2ccc3c(c2)OCO3)on1	3.8	-65.6	-1.1	-35.0	-40.7	-44.5
CC(=O)Nc1ccc2c(c1)CCc1ccccc1-2	17.1	6.7	1.4	16.5	36.0	37.3
COc1ccc(NC(=O)n2ncc3c(C)cccc32)cc1OC	3.4	53.0*	6.4	30.3	53.4*	105.9*
O=c1c2ccccc2nc(SCc2nnc(-c3ccccc3Br)o2)n1-c1ccccc1	0.0	3.0	1.7	-5.2	8.5	-3.0
CCCNC(=O)NC[C@H]1[C@@H](c2ccc(C3=CCCCC3)cc2)[C@H](CO)N1C(C)=O	·	7.0	·	·	·	·
O=C(Nc1ccc2c(c1)CCC2)Nc1ccc2c(c1)OCO2	50.0*	53.2*	5.4	17.3	13.0	63.5
Cc1ccc(C(=O)CCC2CCCC2=O)cc1 (stereo not given)	·	57.1*	7.3	23.4	26.0	32.6
COc1ccccc1N1CCN(C(=O)CSc2ccccc2)CC1	·	48.9*	2.7	11.0	17.8	65.1
O=C(Nc1cccc2ccccc12)c1ccc(OC(=S)N2CCOCC2)cc1	15.3	44.7*	7.2	11.3	5.3	41.7
O=C(c1ccc(F)cc1)c1cc2ccc(O)cc2oc1=O	5.4	10.7	2.1	4.7	-0.9	19.8
O=C(CNC(=O)c1ccco1)Nc1ccc2c(c1)OCCO2	0.8	·	-4.8	-66.7*	-69.6	-20.9
Cc1noc(C)c1NC(=O)Nc1ccc2c(c1)C(=O)N([C@H](C)CO)C[C@@H](C)[C@H](CN(C)Cc1ccc3c(c1)OCO3)OCCCC[C@H](C)O2	·	-5.7	·	·	·	·
SMILES	Wnt act	esBAF inh	SMARCA2 act	HSF1 inh	HSF1 activator	MITF act
O=C(C[C@@H]1CC[C@@H]2[C@H](COC[C@H](O)CN2S(=O)(=O)c2cccc(Cl)c2)O1)NCc1ccc2c(c1)OCO2	·	-9.7	·	·	·	·
CCOc1ccc(C(=O)NNC2CC(=O)N(Cc3ccc(Cl)cc3)C2=O)cc1OC (stereo not given)	-2.3	·	0.7	-11.6	-4.1	2.1
O=C(Nc1ccc(Cl)cc1)c1ccc2ncsc2c1	19.4	64.9*	3.5	6.8	21.8	64.3
C[C@@H]1CCCCO[C@H](CN(C)C)[C@H](C)CN([C@H](C)CO)C(=O)c2cc(N(C)C)ccc2O1	·	-7.3	·	·	·	·
CC(C)(C)NC(=O)c1ccc2c(c1)N(CC(=O)N1CCCCC1)C(=O)C(C)(C)O2	-2.3	·	-2.1	26.5	65.9*	20.9
Clc1cccc(Cl)c1Cn1ccc(C2CC2)n1	9.4	·	7.9*	37.1	34.8	70.5
Cc1cn2nc(N)c3ccccc3c2n1	5.3	-0.8	-2.7	·	·	-6.3
O=C(NCc1ccco1)c1sc2cc(Cl)ccc2c1Cl	16.4	5.9	6.5	19.8	15.7	45.5
